Experimental data published in PubChem BioAssay AID1159580 (chemical genetic matrix, 2015).
Screen size: about 5,500 compounds; about 2,000 (36%) were called active. Inconclusive results (about 18%) are left out. Rule as the data show it: active = normalized growth mostly below about 0.91 (no sharp cut-off); inconclusive = no clear call, values can overlap the other calls; inactive = mostly above about 0.92. The list shows a part of the results.

Experiment: chemical genetic growth profiling, strain panel (AID 1159580);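 also: tested at 20 µM; growth read once vehicle control cultures reached saturation at 30 °C; 1 = growth at the plate median or of vehicle wells; lower values mean less growth of the strain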
Details: growth OD

Measured: normalized growth

CCOc1nc2cccc(C(=O)OC(C)OC(=O)OC3CCCCC3)c2n1Cc1ccc(-c2ccccc2-c2nn[nH]n2)cc1 (configuration not stated)
inactive: S. cerevisiae deletion strains, locus YJR075W, strain HOC1, hits give low values 0.989 | S. cerevisiae deletion strains, locus YKL009W, strain mrt4, hits give low values 1.1 | S. cerevisiae deletion strains, locus YKL068W, hits give low values 0.997 | S. cerevisiae deletion strains, locus YKL085W, strain MDH1 (second series), hits give low values 0.994 | S. cerevisiae deletion strains, locus YKL085W, strain MDH1, hits give low values 0.994 | S. cerevisiae deletion strains, locus YKL160W, strain elf1, hits give low values 1.02 | S. cerevisiae deletion strains, locus YKL190W, strain CNB1, hits give low values 0.999 | S. cerevisiae deletion strains, locus YKR001C, strain vps1, hits give low values 0.963 | S. cerevisiae deletion strains, locus YKR026C, strain gcn3, hits give low values 1.03 | S. cerevisiae deletion strains, locus YKR091W, strain srl3, hits give low values 1.02 | S. cerevisiae deletion strains, locus YLL001W, strain dnm1, hits give low values 1.03 | S. cerevisiae deletion strains, locus YLL026W, hits give low values 1.01 | S. cerevisiae deletion strains, locus YLL041C, strain sdh2, hits give low values 1.01 | S. cerevisiae deletion strains, locus YLR027C, strain aat2, hits give low values 1.02 | S. cerevisiae deletion strains, locus YLR039C, strain RIC1, hits give low values 0.815 | S. cerevisiae deletion strains, locus YLR058C, strain SHM2, hits give low values 1.01 | S. cerevisiae deletion strains, locus YLR102C, strain apc9, hits give low values 0.998 | S. cerevisiae deletion strains, locus YLR113W, strain HOG1, hits give low values 1.03 | S. cerevisiae deletion strains, locus YLR221C, strain rsa3, hits give low values 1.01 | S. cerevisiae deletion strains, locus YLR258W, strain gsy2, hits give low values 1.02 | S. cerevisiae deletion strains, locus YLR262C, strain YPT6, hits give low values 0.797 | S. cerevisiae deletion strains, locus YLR268W, strain sec22, hits give low values 0.981 | S. cerevisiae deletion strains, locus YLR320W, strain mms22, hits give low values 0.999 | S. cerevisiae deletion strains, locus YLR330W, strain CHS5, hits give low values 1 | S. cerevisiae deletion strains, locus YLR342W, strain FKS1 (second series), hits give low values 0.862 | S. cerevisiae deletion strains, locus YLR342W, strain FKS1, hits give low values 1.02 | S. cerevisiae deletion strains, locus YLR357W, strain rsc2, hits give low values 1.07 | S. cerevisiae deletion strains, locus YLR370C, strain arc18, hits give low values 1.02 | S. cerevisiae deletion strains, locus YLR371W, strain rom2, hits give low values 0.997 | S. cerevisiae deletion strains, locus YLR384C, strain iki3, hits give low values 1.01 | S. cerevisiae deletion strains, locus YLR418C, strain cdc73, hits give low values 0.959 | S. cerevisiae deletion strains, locus YML016C, strain PPZ1, hits give low values 1.01 | S. cerevisiae deletion strains, locus YML032C, strain rad52, hits give low values 1 | S. cerevisiae deletion strains, locus YML120C, strain ndi1, hits give low values 1.04 | S. cerevisiae deletion strains, locus YML124C, strain tub3, hits give low values 1 | S. cerevisiae deletion strains, locus YMR058W, strain fet3, hits give low values 1.02 | S. cerevisiae deletion strains, locus YMR078C, strain ctf18, hits give low values 1.01 | S. cerevisiae deletion strains, locus YMR125W, strain sto1, hits give low values 1.06 | S. cerevisiae deletion strains, locus YMR129W, hits give low values 1.03 | S. cerevisiae deletion strains, locus YMR205C, strain PFK2, hits give low values 0.99 | S. cerevisiae deletion strains, locus YMR223W, strain ubp8, hits give low values 0.984 | S. cerevisiae deletion strains, locus YMR231W, strain pep5, hits give low values 1.02 | S. cerevisiae deletion strains, locus YMR263W, strain SAP30, hits give low values 1 | S. cerevisiae deletion strains, locus YMR307W, strain GAS1, hits give low values 0.734 | S. cerevisiae deletion strains, locus YNL067W, strain RPL9B, hits give low values 0.992 | S. cerevisiae deletion strains, locus YNL071W, strain lat1, hits give low values 1.02 | S. cerevisiae deletion strains, locus YNL128W, strain TEP1, hits give low values 0.995 | S. cerevisiae deletion strains, locus YNL153C, strain GIM3, hits give low values 1 | S. cerevisiae deletion strains, locus YNL183C, strain NPR1, hits give low values 0.968 | S. cerevisiae deletion strains, locus YNL209W, strain ssb2, hits give low values 1 | S. cerevisiae deletion strains, locus YNL233W, strain BNI4, hits give low values 0.999 | S. cerevisiae deletion strains, locus YNL248C, strain rpa49, hits give low values 1.02 | S. cerevisiae deletion strains, locus YNL250W, strain rad50, hits give low values 0.991 | S. cerevisiae deletion strains, locus YNL271C, strain bni1, hits give low values 1 | S. cerevisiae deletion strains, locus YNL298W, strain CLA4, hits give low values 1 | S. cerevisiae deletion strains, locus YNL307C, strain MCK1, hits give low values 0.995 | S. cerevisiae deletion strains, locus YNL322C, strain KRE1 (second series), hits give low values 1.03 | S. cerevisiae deletion strains, locus YNL322C, strain KRE1, hits give low values 1 | S. cerevisiae deletion strains, locus YNR049C, strain mso1, hits give low values 1.04 | S. cerevisiae deletion strains, locus YNR052C, strain pop2, hits give low values 1 | S. cerevisiae deletion strains, locus YOL006C, strain TOP1, hits give low values 0.763 | S. cerevisiae deletion strains, locus YOL012C, strain htz1 0.976 | S. cerevisiae deletion strains, locus YOL147C, strain pex11, hits give low values 1 | S. cerevisiae deletion strains, locus YOR001W, strain rrp6, hits give low values 1.02 | S. cerevisiae deletion strains, locus YOR061W, strain CKA2, hits give low values 1 | S. cerevisiae deletion strains, locus YOR069W, strain VPS5, hits give low values 1 | S. cerevisiae deletion strains, locus YOR070C, strain gyp1, hits give low values 1 | S. cerevisiae deletion strains, locus YOR080W, strain dia2, hits give low values 1.02 | S. cerevisiae deletion strains, locus YOR083W, strain WHI5, hits give low values 1.01 | S. cerevisiae deletion strains, locus YOR106W, strain vam3, hits give low values 0.983 | S. cerevisiae deletion strains, locus YOR136W, strain idh2, hits give low values 0.984 | S. cerevisiae deletion strains, locus YOR144C, strain elg1, hits give low values 0.993 | S. cerevisiae deletion strains, locus YOR184W, strain ser1, hits give low values 0.952 | S. cerevisiae deletion strains, locus YOR231W, strain MKK1, hits give low values 0.998 | S. cerevisiae deletion strains, locus YOR265W, strain rbl2, hits give low values 1.02 | S. cerevisiae deletion strains, locus YOR270C, strain vph1, hits give low values 1.04 | S. cerevisiae deletion strains, locus YOR290C, strain snf2, hits give low values 1.02 | S. cerevisiae deletion strains, locus YOR316C, strain cot1, hits give low values 0.996 | S. cerevisiae deletion strains, locus YPL051W, strain arl3, hits give low values 0.999 | S. cerevisiae deletion strains, locus YPL055C, strain LGE1, hits give low values 0.988 | S. cerevisiae deletion strains, locus YPL078C, strain atp4, hits give low values 1.05 | S. cerevisiae deletion strains, locus YPL106C, strain sse1, hits give low values 0.993 | S. cerevisiae deletion strains, locus YPL240C, strain hsp82, hits give low values 1.01 | S. cerevisiae deletion strains, locus YPL241C, strain CIN2, hits give low values 1 | S. cerevisiae deletion strains, locus YPL256C, strain CLN2, hits give low values 0.961 | S. cerevisiae deletion strains, locus YPR119W, strain clb2, hits give low values 0.992 | S. cerevisiae deletion strains, locus YPR141C, strain kar3, hits give low values 0.998 | S. cerevisiae deletion strains, locus YPR163C, strain tif3, hits give low values 0.99 | S. cerevisiae deletion strains, locus YPR167C, strain met16, hits give low values 1 | S. cerevisiae deletion strains, strain wtn01, hits give low values 0.989 | S. cerevisiae strains, strain wild type, hits give low values 0.997
active: S. cerevisiae deletion strains, locus YLR262C, strain YPT6 (second series), hits give low values 0.826
